The results in this text go back to PubChem BioAssay (EPA / NIEHS).

Records with an inconclusive call do not appear. Calls of active or inactive are those of the source. The calls were made as follows: active = hit-call score of the fitted dose curve at least 0.9, where 1 is the maximum; inconclusive = response in the unintended direction; inactive = score below 0.9.

A short description of the test: Tanguay_ZF_120hpf_OTIC_legacy: (Legacy) Oregon State University Tanguay Lab 120 Hour Post-fertilization zebrafish Assay for Otic Vesicle Malformation (AID 2283639). Put shortly:
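Wild-type zebrafish larvae, whole-embryo exposure from early stage to 120 hpf at 28C. Binary brightfield scoring of otic vesicle morphology, fitted in the positive direction against the DMSO baseline.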
As for `CC(=O)S[C@H](C(=O)N[C@H]1Cc2ccccc2[C@H]2CCC[C@@H](C(=O)O)N2C1=O)C(C)C`, the compound was called inactive.
As for `CN(C)C(=O)NC1(c2ccccc2)CCN(CCC[C@]2(c3ccc(Cl)c(Cl)c3)CCCN(C(=O)c3ccccc3)C2)CC1`, the call was inactive.
The same measure, in the same setting: for `CCCCc1nc2cccnc2n1Cc1ccc(-c2ccccc2-c2nnn[nH]2)cc1` the value was “inactive”.
In general, AC50 refers to the concentration giving half of the maximal activity seen. Regarding `S=c1[nH]c2ccccc2s1`, the half-maximal activity concentration (AC50) is 11.2 µM (active).
As to `COC(=O)[C@H]1[C@H]2C[C@@H]3c4[nH]c5cc(OC)ccc5c4CCN3C[C@H]2C[C@@H](OC(=O)c2cc(OC)c(OC)c(OC)c2)[C@@H]1OC`, the call was inactive.
`CCC(C)N(C)C(=O)c1cc2ccccc2c(-c2ccccc2Cl)n1` (centres undefined): the result was inactive.
As for `CN(C)CCCN1c2ccccc2Sc2ccc(Cl)cc21`, the outcome was inactive.
On the same count and under the same terms, for `COC(=O)CCCC(=O)OC` the value was “inactive”.
For `CCCCCCCCCCCCCCOS(=O)(=O)O`, the AC50 was 9.8 µM (active).
